# Measured values published in article PMC8384837, “Expanding the binding specificity for RNA recognition by a PUF domain”.
# Molecular target: PUM1 PUF domain R5-DHN (Homo sapiens, UniProt Q14671 828-1176, C1007D;R1008H;Q1011N)
# Assay: yeast three-hybrid, YBZ-1, SC-Leu-His + 0.5 mM 3-AT, 4 days
# Details: tags: N-Gal4 AD-HA kept; label: inside an RPR1-promoter hybrid RNA with tandem MS2 sites; ssRNA
# How it was run: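 Matching RNA elements and Pumilio-1 PUF domain libraries, randomized at the three base-contacting residues of every repeat, were co-expressed from a centromeric plasmid in strain YBZ-1 (LexA–MS2 coat fusion, HIS3 reporter). The repeat regions were PCR-amplified and Illumina-sequenced from cells grown four days on SC-Leu (input) or SC-Leu-His + 0.5 mM 3-AT (selection). The interaction score is the log change in variant frequency from input to selection. It is computed in log2, with a pseudocount of 1 for absent variants.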
row,Sequence,binding signal
1,GGCUAGAACUAGUGGAUCCCCCGGCGCCCGGCGGCUCGAGCCCGGGUAAGUGUGAAUAGUCUGCAUGCCGCCGGGCGCCAUGCCUGCAGGUCGACUCUAGAAAACAUG,2.35 log2 enrichment (interaction score)
2,GGCUAGAACUAGUGGAUCCCCCGGCGCCCGGCGGCUCGAGCCCGGGUAAGUGUAAAUAGUCUGCAUGCCGCCGGGCGCCAUGCCUGCAGGUCGACUCUAGAAAACAUG,3.41 log2 enrichment (interaction score)
3,GGCUAGAACUAGUGGAUCCCCCGGCGCCCGGCGGCUCGAGCCCGGGUAAGUGUUAAUAGUCUGCAUGCCGCCGGGCGCCAUGCCUGCAGGUCGACUCUAGAAAACAUG,2.22 log2 enrichment (interaction score)
